Measured values taken from PubChem BioAssay AID743262 (National Center for Advancing Translational Sciences (NCATS), 2014).
Values joined by “and” are separate entries in the source; they are usually repeats but may differ in a detail not shown here. Equal entries are not always repeated. In all, about 1,300 compounds went through this assay and about 25 (2%) were called active. Not shown: some 9% with an inconclusive outcome. Only a selection was taken, and actives are over-represented in it overall. Unmarked numbers belong to inactive results. Calls follow the shape of the dose curve; as a rule, active = well fitted activation curve with a large enough effect; inconclusive = small, poorly fitted or top-dose-only effect; inactive = flat fitted curve, though single readings scatter.

biological target: Glucagon-like peptide 1 receptor (Homo sapiens) (UniProt P43220); assay: qHTS of GLP-1 Receptor Agonists: Hit Validation; conditions: HEK293 GLP-1R, cAMP-response luciferase, 4-6 h; series mostly up to 46.1 µM; activation: at the top concentration; as to activation: % of control where 0% means no effect
Sequence (P43220 whole entry, looked up): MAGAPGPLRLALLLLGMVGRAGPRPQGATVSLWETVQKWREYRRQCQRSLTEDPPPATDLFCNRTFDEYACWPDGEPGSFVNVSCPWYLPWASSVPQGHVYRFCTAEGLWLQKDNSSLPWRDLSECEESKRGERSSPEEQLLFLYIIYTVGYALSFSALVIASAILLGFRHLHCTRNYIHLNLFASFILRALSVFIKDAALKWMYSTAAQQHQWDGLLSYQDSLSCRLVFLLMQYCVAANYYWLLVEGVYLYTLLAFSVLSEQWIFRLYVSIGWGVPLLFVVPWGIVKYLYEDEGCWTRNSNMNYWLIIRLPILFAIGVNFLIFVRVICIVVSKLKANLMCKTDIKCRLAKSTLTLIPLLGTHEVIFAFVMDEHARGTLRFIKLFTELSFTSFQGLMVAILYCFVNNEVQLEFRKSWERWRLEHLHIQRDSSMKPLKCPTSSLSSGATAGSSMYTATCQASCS
Method in brief: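 HEK293 cells stably co-expressing a cAMP-responsive luciferase reporter and GLP-1R (hypersensitive receptor for weak agonists; wild-type line for confirmation) were plated 12 h at 37 °C, exposed to compound 4-6 h, then read by luminescence after 12 min detection reagent.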
Potency is read from the fitted curve at half-maximal effect.

SMILES	activation [%]	Potency
Cc1ccc(NC(=O)COc2ccc(CCO)cc2-n2nc3ccccc3n2)cc1C	27.2	
OC(c1ccccc1)c1nc(-c2ccccc2)cs1 (stereo not drawn)	-0.205	
COc1cccc(C2CC(=O)Nc3cc(OC)c(OC)c(OC)c32)c1OC (stereo not drawn)	0.189	
N#C/C(=C\c1ccc(N2CCOCC2)c([N+](=O)[O-])c1)c1nc2ccccc2[nH]1	4.71	
O=c1ccc2ccc(OCCOc3cccc(Cl)c3)cc2o1	6.88	
COc1ccc(NC(C)=O)cc1S(=O)(=O)Nc1ccc2c(c1)OCCO2	-0.925	
COc1cccc(Nc2nc(N)c([N+](=O)[O-])c(NCc3ccco3)n2)c1	21.8	
CCc1cc(=O)oc2c3c(cc(OCC(=O)Nc4cccnc4)c12)OC(C)(C)CC3	9.92	
CC(=O)c1cc(C#N)c(SCC(=O)OC(C)(C)C)nc1C	4.82	
COC(=O)c1ccc(OCC2c3cc(OC)c(OC)cc3CCN2C(C)=O)cc1 (stereo not drawn)	9.94	
N#Cc1nc(-c2cccs2)oc1NCc1ccco1	0.479	
CC(C)n1nnnc1SCC(=O)N1N=C(c2cccs2)CC1c1cccs1 (stereo not drawn)	-0.355	
COCc1cc(C)nc2sc(C(=O)OC(C)C)c(N)c12	6.32	
COC(=O)c1ccc2c(=O)[nH]c(COC(=O)c3[nH]c(C)c(C(C)=O)c3C)nc2c1	-0.418	
COc1ccc(-c2nn3c(COc4ccccc4)nnc3s2)cc1OC	28.5	
OC(c1ccccc1)c1nc(-c2csc3ccccc23)cs1 (stereo not drawn)		7.31 µM (active)
COCCN(Cc1ccccc1)C(=O)c1cc(-c2ccc(OC)c(OC)c2)nc2ccccc12	23.1	
COc1ccc(OC)c(/C=N/n2c(-c3n[nH]c4c3CCC4)n[nH]c2=S)c1	-1.33	
COC(=O)Cc1c(C)c2ccc(OCc3nn[nH]n3)cc2oc1=O	-0.628	
Cc1nn(C)cc1CNC(=O)c1cnn2c(C(F)F)cc(C3CC3)nc12	10.2	
CCOC(=O)C1=C(COC(=O)c2cc(S(=O)(=O)N3CCOCC3)ccc2F)NC(=O)NC1C (stereo not drawn)	20.7	
CC(=O)NC1(c2ccccc2)CCN(c2cc(C)nc(-c3ccccc3)n2)CC1	14.2	

SMILES	activation [%]	Potency
CC(=O)c1cccc(N2C(=O)C3C4CCC(C4=C(C)C)C3C2=O)c1 (stereo not drawn)	-0.946	
C#CCOc1ccc2c3c(c(=O)oc2c1)CCCC3	10.1	
Cc1ccc(CNCCCSc2ncccn2)cc1	17.6	
COc1ccc(CNC(=O)c2cccc3c(-c4cnn(C)c4)coc23)cc1OC	18.7	
COc1ccc(C(=O)COC(=O)c2cc([N+](=O)[O-])ccc2N2CCOCC2)c(OC)c1		20.6 µM (active)
COc1ccc(C)cc1N(C(=O)c1snc(C(N)=O)c1N)C(C(=O)NC1CCCCC1)c1ccc(C)o1 (stereo not drawn)	-0.356	
Cc1cc(C)c2c(N)c(C(=O)NCC3CCCCC3)sc2n1	4.29	
O=C(NCc1ccco1)c1cccc2c(-c3ccc(F)c(F)c3)coc12	15.6	
CCN(CC)S(=O)(=O)c1cc(NC(=O)c2ccccc2OCc2c(C)noc2C)ccc1C	1.93	
COc1ccc(F)cc1-c1cc(NC(C)=O)c2ncc(-c3cc(OC)c(OC)c(OC)c3)n2c1	6.2	
Cc1ccnc(NC(=O)C23CC4CC(CC(C4)C2)C3)c1	-0.29	
Oc1ccccc1/C=N/N1CCN(c2ccccn2)CC1	-0.352	
Cc1cccc(OCCNc2cc(N3CCOCC3)ccc2[N+](=O)[O-])c1	12.5	
N#Cc1c(NCCCO)nc(-c2ccccc2)c2c1CCCC2	10.7	
CCN(CC)c1nc2ccccc2nc1C(C#N)C(=O)NCCCOC (stereo not drawn)	4.82	
COc1ccc(-c2cc(=O)[nH]c(NCc3ccccc3)n2)cc1	6.89	
COc1ccc(-c2cc(NC=O)c3ncc(-c4ccc(OC)c(OC)c4)n3c2)c(OC)c1		2.59 µM (active)
CCn1nc(NC(=O)c2cccnc2)c2cc3ccccc3nc21		20.6 µM (active)
O=CNc1cc(-c2ccccc2)cn2c(-c3ccc(F)c(Cl)c3)cnc12	28	
COCCCNC(=S)N/N=C/c1ccc2ccccc2c1	2.83	
CCOc1ccc(CCNC(=O)c2ccc3ccccc3n2)cc1OCC	2.41	
CC1(c2ccccc2)NC(=O)N(CC(=O)NNC(=O)c2ccccc2F)C1=O (stereo not drawn)	-0.706	

SMILES	activation [%]	Potency
C=CCOc1nc2c(c(=O)n(C)c(=O)n2C)n1Cc1ccccc1Cl	4.97	
Cc1ccc(CNc2cc(-c3nn4c(C)nnc4s3)ccc2C)s1	16.4	
C=C[C@@]1(C)CC(=O)[C@]2(O)[C@@]3(C)[C@@H](O)CCC(C)(C)[C@@H]3[C@H](O)[C@H](OC(C)=O)[C@@]2(C)O1		2 µM (active) and 1.84 µM (active)
CCc1cc2c(-c3ccccc3)cc(=O)oc2c(CN2CCOCC2)c1O	4.04	
COc1cccc(/C=C/C(=O)Nc2ccc(N3CCOCC3)cc2)c1OC	0.215	
COc1ccc(S(=O)(=O)N(C)C)cc1NC(=O)c1ccc(OCC(=O)N2CCOCC2)c(OC)c1	0.301	
COc1ccccc1Nc1nc(Cl)nc(Nc2ccccc2OC)n1	7.81	
COc1ccc(-c2cc(NC=O)c3ncc(-c4ccc(C(C)=O)cc4)n3c2)cc1OC	25.4	
CCN1CCN(c2nc3sc4c(c3c3ncnn23)CC(C)CC4)CC1 (stereo not drawn)	5.78	
CCOc1ccc(Oc2c(/C=N/NC(N)=O)c(C)nn2-c2ccccc2)cc1	16	
COC(=O)c1sc(NC(=O)CSc2nc3cccnc3n2C2CCCCC2)nc1C	2.81	
O=C(Cn1nc(-c2ccc(N3CCOCC3)c([N+](=O)[O-])c2)c2ccccc2c1=O)N1CCCCC1	20.3	
CCN(CC)c1nc(OC)nc(-n2nnc(C(C)=O)c2C)n1	0.606	
COc1ccc(-c2cc(NC=O)c3ncc(-c4ccc(OC)c(OC)c4)n3c2)cc1		18.4 µM (active)
Cc1nc2cc(-c3cccc(F)c3)nn2c(N2CCN(C(=O)c3ccco3)CC2)c1C	16.2	
COc1ccc(N/C=C/C(=O)c2ccc(OC)c(OC)c2)cc1	2.3	
COc1cccc(Cn2c(N)c(C#N)c3nc4ccccc4nc32)c1OC	7.89	
COc1ccc(N(CC(=O)N/N=C/c2ccc(OC)c(OC)c2)S(=O)(=O)c2ccccc2)cc1	22.5	
CCOC(=O)c1sc2nc(OCc3cccnc3)cc(C)c2c1N	9.79	
Cc1cccc(C(=O)N2CCC[C@H]2C(=O)N2CCC[C@H]2C(=O)NCc2ccncc2)c1	-0.462	
CCC(C)Nc1nc(N)c([N+](=O)[O-])c(Nc2ccccc2OC)n1 (stereo not drawn)	25.2	
c1coc(Cn2c(-c3ccco3)nc3ccccc32)c1	-0.487	

SMILES	activation [%]	Potency
CC(OC(=O)c1ccc2ncsc2c1)C(=O)NC1CCCCC1C (stereo not drawn)	2.27	
CCOC(=O)/C(C#N)=C/Nc1cc(OC)ccc1OC	2.12	
ClCCn1cnc2c(SCc3ccccc3)ncnc21	10.5	
COc1ccc(C2=Nn3c(nnc3-c3ccccc3OC)SC2)cc1OC		5.8 µM (active)
CC1CCN(CCCNC(=O)c2cc3c(Cl)nc4ccccc4c3s2)CC1	4.09	
COc1ccc(CC(=O)OCC(=O)N2c3ccccc3CC2C)cc1OC (stereo not drawn)	-0.291	
CCN(CC)c1ncnc2c1cnn2Cc1ccc(C)cc1	17.3	
COc1cccc(C2=CC(=O)C[C@H](c3ccc(OC)c(OC)c3)C2)c1	7.19	
COc1ccc(-c2cnc3c(NC=O)cc(-c4ccc(C(=O)N5CCOCC5)cc4)cn23)cc1OC	22.4	
COc1cccc(-c2cnc3c(NC(C)=O)cc(-c4ccc(OC)c(OC)c4)cn23)c1	24.3	
C=C[C@@]1(C)CC(=O)[C@]2(O)[C@@]3(C)[C@@H](O)CCC(C)(C)[C@@H]3[C@H](OC(C)=O)[C@H](O)[C@@]2(C)O1		9.2 µM (active)
COc1ccc(-c2csc(C(C)(NC(C)=O)c3ccccc3)n2)cc1 (stereo not drawn)	5.87	
CC(=O)Nc1ccc(NC(=O)c2cc(C3CC3)nc3c2cnn3C(C)C)cc1	2.18	
CC(=O)c1cccc(Nc2nc(=O)c3cccnc3s2)c1	3.72	
Cc1nc(N2CCOCC2)c2cc(-c3ccccc3)sc2n1		8.2 µM (active)
COc1ccc(NC(=O)c2cccnc2)cc1OCC(C)C	0.0143	
COc1ccc(C(C)=O)cc1COC(=O)c1ccc2c(c1)OCCO2	9.84	
CCOC(=O)C1CCCN(C2=NC(=O)/C(=C/c3ccc(O)c(OCC)c3)S2)C1 (stereo not drawn)	11.7	
COc1cc2c(cc1OC)/C(=C/C(=O)c1ccccc1)NCC2	26.6	
O=c1[nH]nc(-c2ccc(NCCO)c([N+](=O)[O-])c2)c2ccccc12	13.2	
CCn1nc(NC(=O)c2ccco2)c2cc3cc(C)ccc3nc21	0.893	
COc1cccc(-c2cnc3c(NC=O)cc(-c4ccc(N(C)C)cc4)cn23)c1	27.5	

SMILES	activation [%]	Potency
CCOC(=O)c1cc(NC(=O)c2cccnc2)cc(C(=O)OCC)c1	0.228	
CCOC(=O)c1c(C)c(C(=O)N2CCCCCC2)c(C)n1C	2.73	
OC1CCCN(c2c3c(nc4cc(-c5cccc(F)c5)nn24)CCCC3)C1 (stereo not drawn)	14.6	
CSc1ncccc1C(=O)OCc1c(F)cccc1Cl	5.02	
CC1Cc2cc(S(=O)(=O)N3CCCC(C(=O)N4CCCCC4)C3)ccc2N1C(=O)C1CC1 (stereo not drawn)	10.9	
CCc1nc(SCCO)c2oc3ccccc3c2n1	3.96	
CCN1CCN(C2=C(Cl)C(=O)N(Cc3ccccc3)C2=O)CC1	4.15	
COc1ccc(C(=O)Cc2ccccc2)cc1OC	1.93	
OC(CNCc1cccc(Br)c1)c1ccccc1 (stereo not drawn)	11.8	
Cc1cc(C)nc(N2CCCC(C(=O)Nc3ccc4nc(C)c(C)nc4c3)C2)n1 (stereo not drawn)	2.27	
OCCNc1nc(-c2ccccc2)c2cc(Cl)ccc2n1	15.5	
Cc1ccc(-c2cc(NC=O)c3ncc(-c4cnn(C)c4)n3c2)cc1	22	
Cc1cccc(-c2nc(C#N)c(N3CCCCCC3)o2)c1	10.5	
CC(=O)c1ccc(-c2cnc3c(NC=O)cc(-c4ccccc4Oc4ccccc4)cn23)cc1	18.1	
Cc1cccc(-c2nnc3sc(-c4ccccc4C)nn23)c1	21	
COc1cc2c(cc1OC)/C(=C/C(=O)N1CCOCC1)NC(C)(C)C2	12.9	
O=C(NC1CCCCCC1)C(=O)NC1CC1	-0.58	
O=C(OCc1csc(-c2ccccc2)n1)c1ccccc1O	2.2	
CCCCn1c(=NC(=O)c2cccnc2)c(C(=O)OCC)cc2c(=O)n3ccccc3nc21	7.86	
CCOC(=O)CN1C(=O)S/C(=C/c2ccc(OCc3ccc(C(=O)O)cc3)cc2)C1=O	-1.18	
